In article PMC8384837, “Expanding the binding specificity for RNA recognition by a PUF domain” one finds binding signal data, which are given here for 14 sequences.

Common to all, as to experiment: yeast three-hybrid, YBZ-1, SC-Leu-His + 0.5 mM 3-AT, 4 days
Settings in all cases: tags: N-Gal4 AD-HA kept; label: inside an RPR1-promoter hybrid RNA with tandem MS2 sites; ssRNA

One assay has as its target PUM1 PUF domain R5-RSI (Homo sapiens, UniProt Q14671 828-1176, C1007R;R1008S;Q1011I). In short, it runs like this: (§1)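 Repeat regions from input (SC-Leu) and selection (SC-Leu-His + 0.5 mM 3-AT) plates were PCR-amplified and Illumina-sequenced after four days of growth. The cells were strain YBZ-1 with a LexA–MS2 coat fusion and a HIS3 reporter, co-expressing Pumilio-1 PUF domain libraries and matching RNA elements from a centromeric plasmid. The interaction score is the log change in variant frequency from input to selection, taken in log2 with a pseudocount of 1 for absent variants.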

The next assay has as its target PUM1 PUF domain R4-MPG (Homo sapiens, UniProt Q14671 828-1176, N971M;H972P;Q975G). In short, it runs like this: as §1
A further assay concerns the target PUM1 PUF domain R4-VWK (Homo sapiens, UniProt Q14671 828-1176, N971V;H972W;Q975K). In short, it runs like this:
as §1

For another assay, the target named is PUM1 PUF domain R1-TSR (Homo sapiens, UniProt Q14671 828-1176, S863T;R864S;Q867R). In short, it runs like this:
as §1

The next assay deals with PUM1 PUF domain R1-QLD (Homo sapiens, UniProt Q14671 828-1176, S863Q;R864L;Q867D). In short, it runs like this: as §1
The target in the next assay is PUM1 PUF domain R1-RTE (Homo sapiens, UniProt Q14671 828-1176, S863R;R864T;Q867E). In short, it runs like this:
as §1

The target of another assay is T1, PUM1 PUF domain R6-WYG (Homo sapiens, UniProt Q14671 828-1176, N1043W;Q1047G).
T1 sequence: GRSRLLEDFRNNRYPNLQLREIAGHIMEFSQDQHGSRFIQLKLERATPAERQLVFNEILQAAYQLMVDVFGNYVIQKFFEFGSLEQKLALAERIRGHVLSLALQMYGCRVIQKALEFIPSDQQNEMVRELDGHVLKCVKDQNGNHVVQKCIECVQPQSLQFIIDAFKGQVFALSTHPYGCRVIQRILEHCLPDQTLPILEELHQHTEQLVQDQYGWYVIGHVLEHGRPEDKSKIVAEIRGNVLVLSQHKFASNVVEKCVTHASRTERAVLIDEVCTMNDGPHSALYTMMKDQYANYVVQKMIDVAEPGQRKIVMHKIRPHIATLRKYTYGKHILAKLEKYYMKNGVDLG
Summed up: as §1

A further assay deals with PUM1 PUF domain R8-KHS (Homo sapiens, UniProt Q14671 828-1176, N1122K;Y1123H;Q1126S). Summed up: as §1
The next assay addresses T2, PUM1 PUF domain R6-HFW (Homo sapiens, UniProt Q14671 828-1176, N1043H;Y1044F;Q1047W).
T2 sequence: T1 sequence with W216H, Y217F, G220W
In short, it runs like this:
as §1

The target of the next assay is PUM1 PUF domain R8-LRR (Homo sapiens, UniProt Q14671 828-1176, N1122L;Y1123R;Q1126R). Summed up: as §1
For the next assay, the target named is T3, PUM1 PUF domain R6-RHG (Homo sapiens, UniProt Q14671 828-1176, N1043R;Y1044H;Q1047G).
T3 sequence: T1 sequence with W216R, Y217H
In short, it runs like this:
as §1

In a further assay the target is PUM1 PUF domain R3-MSN (Homo sapiens, UniProt Q14671 828-1176, C935M;R936S;Q939N). Summed up:
as §1

The next assay has as its target PUM1 PUF domain R3-RSC (Homo sapiens, UniProt Q14671 828-1176, C935R;R936S;Q939C). Summed up: as §1
A further assay concerns the target PUM1 PUF domain R8-RPR (Homo sapiens, UniProt Q14671 828-1176, N1122R;Y1123P;Q1126R). Summed up:
as §1

The target in the next assay is PUM1 PUF domain R8-GYK (Homo sapiens, UniProt Q14671 828-1176, N1122G;Q1126K). Summed up:
as §1

In another assay the target is T4, PUM1 PUF domain R6-SWH (Homo sapiens, UniProt Q14671 828-1176, N1043S;Y1044W;Q1047H).
T4 sequence: T1 sequence with W216S, Y217W, G220H
In short, it runs like this: as §1

Another assay deals with PUM1 PUF domain R5-WWA (Homo sapiens, UniProt Q14671 828-1176, C1007W;R1008W;Q1011A). Summed up:
as §1

The next assay has as its target PUM1 PUF domain R2-LWM (Homo sapiens, UniProt Q14671 828-1176, N899L;Y900W;Q903M). In short, it runs like this: as §1

Residue numbers refer to the chain shown, from its start.

On to “GGCUAGAACUAGUGGAUCCCCCGGCGCCCGGCGGCUCGAGCCCGGGUAAGUGUUAAUAGUCUGCAUGCCGCCGGGCGCCAUGCCUGCAGGUCGACUCUAGAAAACAUG”, for which the binding signal with PUM1 PUF domain R5-RSI is 3 log2 enrichment (interaction score).
Same read-out and setting: to “GGCUAGAACUAGUGGAUCCCCCGGCGCCCGGCGGCUCGAGCCCGGGUAAGUGUCAAUAGUCUGCAUGCCGCCGGGCGCCAUGCCUGCAGGUCGACUCUAGAAAACAUG” belongs 2.24 log2 enrichment (interaction score).
Consider “GGCUAGAACUAGUGGAUCCCCCGGCGCCCGGCGGCUCGAGCCCGGGUAAGUGUAUAUAGUCUGCAUGCCGCCGGGCGCCAUGCCUGCAGGUCGACUCUAGAAAACAUG”, for which the binding signal with PUM1 PUF domain R4-MPG is 2.39 log2 enrichment (interaction score).
As for “GGCUAGAACUAGUGGAUCCCCCGGCGCCCGGCGGCUCGAGCCCGGGUAAGUGUACAUAGUCUGCAUGCCGCCGGGCGCCAUGCCUGCAGGUCGACUCUAGAAAACAUG”, the values for the binding signal with PUM1 PUF domain R4-MPG and with PUM1 PUF domain R4-VWK were 2.9 log2 enrichment (interaction score) and 5.63 log2 enrichment (interaction score), respectively.
Take “GGCUAGAACUAGUGGAUCCCCCGGCGCCCGGCGGCUCGAGCCCGGGUAAGUGUAAAUUGUCUGCAUGCCGCCGGGCGCCAUGCCUGCAGGUCGACUCUAGAAAACAUG”: the binding signal with PUM1 PUF domain R1-TSR is 0.81 log2 enrichment (interaction score); in the assay with PUM1 PUF domain R1-QLD, 4.86 log2 enrichment (interaction score); in the assay with PUM1 PUF domain R1-RTE, 2.65 log2 enrichment (interaction score).
As for “GGCUAGAACUAGUGGAUCCCCCGGCGCCCGGCGGCUCGAGCCCGGGUAAGUGUAAAUCGUCUGCAUGCCGCCGGGCGCCAUGCCUGCAGGUCGACUCUAGAAAACAUG”, the binding signal in the assay with PUM1 PUF domain R1-TSR is 2.68 log2 enrichment (interaction score).
Turning to “GGCUAGAACUAGUGGAUCCCCCGGCGCCCGGCGGCUCGAGCCCGGGUAAGUGUAAAUAGUCUGCAUGCCGCCGGGCGCCAUGCCUGCAGGUCGACUCUAGAAAACAUG”, the binding signal in the assay with PUM1 PUF domain R6-WYG is 3.19 log2 enrichment (interaction score); in the assay with PUM1 PUF domain R8-KHS, 4.58 log2 enrichment (interaction score); in the assay with PUM1 PUF domain R6-HFW, 3.2 log2 enrichment (interaction score); with PUM1 PUF domain R8-LRR it was 2.35 log2 enrichment (interaction score); with PUM1 PUF domain R6-RHG, 2.33 log2 enrichment (interaction score).
In the case of “GGCUAGAACUAGUGGAUCCCCCGGCGCCCGGCGGCUCGAGCCCGGGUAAGUGUAAGUAGUCUGCAUGCCGCCGGGCGCCAUGCCUGCAGGUCGACUCUAGAAAACAUG”, in the assay with PUM1 PUF domain R3-MSN, the binding signal is 2.68 log2 enrichment (interaction score).
“GGCUAGAACUAGUGGAUCCCCCGGCGCCCGGCGGCUCGAGCCCGGGUAAGUGUAAUUAGUCUGCAUGCCGCCGGGCGCCAUGCCUGCAGGUCGACUCUAGAAAACAUG”: the binding signal in the assay with PUM1 PUF domain R3-RSC is 3.04 log2 enrichment (interaction score).
As for “GGCUAGAACUAGUGGAUCCCCCGGCGCCCGGCGGCUCGAGCCCGGGUAAGUGUAAAUGGUCUGCAUGCCGCCGGGCGCCAUGCCUGCAGGUCGACUCUAGAAAACAUG”, in the assay with PUM1 PUF domain R1-RTE, the binding signal is 0.93 log2 enrichment (interaction score).
As for “GGCUAGAACUAGUGGAUCCCCCGGCGCCCGGCGGCUCGAGCCCGGGUAAGCGUAAAUAGUCUGCAUGCCGCCGGGCGCCAUGCCUGCAGGUCGACUCUAGAAAACAUG”, the binding signal with PUM1 PUF domain R8-LRR was 3.25 log2 enrichment (interaction score); with PUM1 PUF domain R8-RPR, 2.38 log2 enrichment (interaction score); with PUM1 PUF domain R8-GYK, 4.76 log2 enrichment (interaction score).
Consider “GGCUAGAACUAGUGGAUCCCCCGGCGCCCGGCGGCUCGAGCCCGGGUAAGUGAAAAUAGUCUGCAUGCCGCCGGGCGCCAUGCCUGCAGGUCGACUCUAGAAAACAUG”, for which the binding signal with PUM1 PUF domain R6-SWH is 2.64 log2 enrichment (interaction score).
Regarding “GGCUAGAACUAGUGGAUCCCCCGGCGCCCGGCGGCUCGAGCCCGGGUAAGUGUGAAUAGUCUGCAUGCCGCCGGGCGCCAUGCCUGCAGGUCGACUCUAGAAAACAUG”, the binding signal in the assay with PUM1 PUF domain R5-WWA was 2.58 log2 enrichment (interaction score).
With “GGCUAGAACUAGUGGAUCCCCCGGCGCCCGGCGGCUCGAGCCCGGGUAAGUGUAAAAAGUCUGCAUGCCGCCGGGCGCCAUGCCUGCAGGUCGACUCUAGAAAACAUG”, the binding signal with PUM1 PUF domain R2-LWM was 7 log2 enrichment (interaction score).
